# An excerpt weighted towards active compounds, which were near 21% of everything screened.
# Pf growth 48h = inhibits P. falciparum growth in the first generation, 48 h; P. falciparum luciferase growth in erythrocytes, 48 h; Potency, µM (titrated, usually from 28.7 µM), for the others: at the highest dose activity change, negative = inhibition, hits mostly inhibitors; 310,000 tested, 5.9% active; AID 504832; active = well fitted inhibition curve with a large enough effect; inconclusive = small, poorly fitted or top-dose-only effect, or another doubt; inactive = no such curve, though single readings can be large or run the other way; also: potency is read from the fitted curve at half-maximal effect; % is scaled to controls: 0 for no effect and ±100 for the full control effect
#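 Cell-based growth assay: transgenic P. falciparum expressing firefly luciferase, cultured in red cells within RPMI 1640 containing 0.5% w/v Albumax, 24 mM bicarbonate and gentamycin. A drop in luciferase activity indicates inhibition.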
# Cycloheximide cs = counter-screen for Shiga toxin inhibitors: cycloheximide protein synthesis inhibition; 300,000 tested, 12% active; cell reporter, cycloheximide protein synthesis inhibition counterscreen; max response, %; in the data active = max response mostly above about 13%, no sharp cut-off; inactive = mostly below about 14%; also: read at 38.3 µM for the half of the compounds with a filed dose; 0% is about no effect
# SARS PLP yeast = blocks SARS-CoV papain-like protease in a yeast assay; S. cerevisiae expressing SARS-CoV PLpro, growth rescue; Potency, µM (titrated, usually from 32.9 µM), for inactives: at the highest dose activity, positive = growth rescue, actives largely listed as activators; 330,000 tested, 0.19% active; also: potency is read from the fitted curve at half-maximal effect; 0% is about no effect; nearly all actives have a fitted effect of over 55% in size
# Pf growth 96h = P. falciparum growth inhibition at 96 hours; AID 504834; 320,000 tested, 6.9% active; Potency, µM (doses to about 28.7 µM), inactives show at the top dose activity change, negative = inhibition, usual class: inhibitors; P. falciparum luciferase reporter growth, 96 h; active = well fitted inhibition curve with a large enough effect; inconclusive = small, poorly fitted or top-dose-only effect, or another doubt; inactive = no such curve, though single readings can be large or run the other way; also: potency is read from the fitted curve at half-maximal effect; % is scaled to controls: 0 for no effect and ±100 for the full control effect
#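 P. falciparum expressing integrated firefly luciferase, in erythrocytes at 2% hematocrit, 0.05% parasitemia, incubated with compounds 96 h at 37 C, 5% CO2. Growth inhibition read as loss of luminescence; two-generation exposure targets delayed-death apicoplast inhibitors.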
# NS1 function inh = influenza NS1 inhibition | Potency, µM (titrated, usually from 46.1 µM), for the others: top-dose activity, positive = more growth | 270,000 tested, 0.4% active | AID 2326; also: potency is read from the fitted curve at half-maximal effect; actives are rising curves; nearly all actives have a fitted effect of over 50% in size
#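 Compounds were scored for reversing the slow growth caused by influenza A NS1 in S. cerevisiae, measured by optical density at 600 nm. Assay medium contained 2% galactose at pH 6.0; NS1-free yeast of the same strain were the positive control.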
# Shiga inhibitor = blocks Shiga toxin action in Vero cells; Vero cells, Shiga toxin protein synthesis inhibition reporter; inhibition, % at 38.7 µM; 290,000 tested, 9.2% active; in the data active = inhibition mostly above about 28%, no sharp cut-off; inactive = mostly below about 43%; also: 0% is about no effect
# Numbers without * were called inactive; ? = inconclusive; . = not tested or not shown; ! = not confirmed by another sample. Unless noted, calls follow the shape of the full dose curve.
SMILES,Pf growth 48h,Cycloheximide cs,SARS PLP yeast,Pf growth 96h,NS1 function inh,Shiga inhibitor
CCn1ccnc1CN(C)Cc1c(C(=O)N2CCCCCCC2)nc2ccc(Cl)cn12,?,-3,-3%,?,14%,-30
OCC1(Cc2cccc(Cl)c2)CCCN(Cc2cn[nH]c2C2CCCCC2)C1 (stereo not drawn),12µM*,-1,0%,8%,0%,-6
CCC(=O)Nc1nc(C)c(-c2csc(Nc3ccc(S(=O)(=O)Nc4cc(C)on4)cc3)n2)s1,.,-2,4%,23%,19%,2
CCC(C)Oc1cc(-c2ccnc(Nc3cccc(Cl)c3)n2)ccn1 (stereo not drawn),?,4,-4%,?,1%,19
O=C1CC(N(CCc2ccccc2)C(=S)Nc2cc(Cl)ccc2Cl)C(=O)N1c1c(Cl)cccc1Cl (stereo not drawn),?,-1,-7%,10µM*,?,-4
O=C(c1ccccc1[N+](=O)[O-])N1CCC(Cc2ccccc2)CC1,50%,6,?,?,9%,-9
CCOc1ccc2nc(N3C(=O)/C(=C/c4ccccc4)NC3=S)sc2c1,21%,27*,3%,4.7µM*,-17%,177*
Cc1ccc(-c2noc(CSc3nnnn3C3CCCCC3)n2)cc1,.,-3,-15%,-20%,-80%,-4
O=C(Cc1ccccc1)Nc1ccc(Cl)cn1,0%,23*,-15%,37%,-12%,42
N#Cc1ccc(C23OCCN2CCn2c3c3ccccc3[n+]2[O-])cc1 (stereo not drawn),.,.,7%,.,.,.
CCn1cc(C(=O)N2CCN(c3ccccc3OC)CC2)c2cc(OC)c(OC)cc2c1=O,-6%,-3,-2%,18%,.,-3
CC(=O)Nc1ccc(C(=O)OCC(=O)N2CCC(Cc3ccccc3)CC2)cc1,?,.,0%,?,.,.
CCn1c(CC(=O)Nc2ccc(F)cc2)nnc1SCC(=O)N1CCOCC1,19%,-5,3%,10%,2%,8
CCOc1cc(S(=O)(=O)NCc2ccc(OC)cc2)c(OCC)cc1-n1cnnn1,.,-1,-13%,?,-2%,-4
COc1ccccc1CN1C[C@@H]2C[C@@H](c3ccc(C)cc3)N3CCC[C@@]23C1=O,?,-4,-1%,?,-4%,-10
CN1CCC/C1=C/C=C1\SC(=S)NC1=O,35%,18,-5%,?,5%,35*
Cc1ccc(-n2nnc(-c3nccs3)n2)cc1,49%,1,-2%,333%,-9%,-17
COc1cc(NC(=O)Cn2nc(C(F)(F)F)c(Br)c2C)cc([N+](=O)[O-])c1,?,-3,-16%,?,3%,-5
COc1ccc(N=CC2=C(O)c3ccccc3C2=O)c(OC)c1,196%,26*,-2%,?,-35%,48
Cc1onc(-c2ccccc2)c1C(=O)OCCOc1ccccc1F,?,34*,-5%,-27%,-46%,37
CCN(Cc1cc(OC)c(OC)c(OC)c1)C(=S)Nc1cccc(SC)c1,?,-2,1%,10µM*,-9%,10
COc1ccc(CSCC(=O)Nc2ccccc2SC)cc1,0%,0,5%,-14%,2%,-10
CC1(C)O[C@H]2[C@@H](O1)[C@@H](On1nnc3ccc(Cl)cc31)O[C@@H]2[C@@H]1COC(C)(C)O1,.,.,.,.,-3%,.
Cc1cc(Br)cc2cn[nH]c12,16%,1,-8%,4%,.,-8
CCCc1nnc(NC(=O)C2CC(=O)N(CCc3ccc(F)cc3)C2)s1 (stereo not drawn),-14%,-4,-2%,25%,6%,-3
Clc1ccc(Cn2c(CN3CCCC3)nc3ccccc32)cc1,?,-3,4%,4.1µM*!,2%,-8
O=C(COC(=O)/C=C/c1cn(-c2ccccc2)nc1-c1ccc2c(c1)OCCO2)NC1CCS(=O)(=O)C1 (stereo not drawn),?,4,-1%,?,-8%,16
COc1ccc(Cl)cc1C(=O)Nc1cccc2ncccc12,?,-3,-2%,0.23µM*,-28%,.
Fc1ccccc1-c1csc(=Nc2cccnc2)n1CCCn1ccnc1,7.4µM*,1,-25%,15µM*,-2%,-5
